Experimental data reported in PubChem BioAssay (NCATS).
Results filed as inconclusive are left out. Activity calls are given as the source filed them. The call rests on the fitted dose curve; in most records, active means well fitted curve in the direction sought with a large enough effect; inconclusive means small, poorly fitted or top-dose-only effect, or another doubt; inactive means no such curve, though single readings can be large; an effect the other way counts as inactive or inconclusive.

Assays:
[1] = molecular target: Glutathione peroxidase 1 (Homo sapiens) (UniProt P07203); test: Primary qHTS Assay for Inhibitors of Recombinant Selenoprotein Glutathione Peroxidase 1 (GPX1) (AID 1845191); further: nearly all actives have a fitted effect of over 65% in size; on activity, negative = inhibition: on the % scale 0 is the no-effect control and ±100 the full control effect
In short: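 Recombinant GPX1 (10 nM final) was preincubated with compound for 30 min at room temperature, then reacted with 1 mM GSH, 0.5 mM CHP, 0.5 mM NADPH and 100 nM glutathione reductase; NADPH fluorescence (340/450 nm) was read at 0 and 15 min.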

[2] = molecular target: Phospholipid hydroperoxide glutathione peroxidase GPX4 (Homo sapiens) (UniProt P36969); test: Primary qHTS Assay for Inhibitors of Recombinant Selenoprotein Glutathione Peroxidase 4 (GPX4) (AID 1845192); further: nearly all actives have a fitted effect of over 65% in size; on activity change, negative = inhibition: series mostly up to about 50 µM; on the % scale 0 is the no-effect control and ±100 the full control effect
In short: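 GR-coupled readout: 100 nM GR, 1 mM GSH, 0.5 mM NADPH; NADPH fluorescence (ex 340/em 450 nm) read at t=0 and after 15 min RT. GPX4 200 nM, preincubated 30 min with compound; substrate 0.5 mM CHP.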

[3] = molecular target: Luciferin 4-monooxygenase (Photinus pyralis) (UniProt P08659); test: Primary firefly luciferase (FLuc) qHTS assay for identification of artifact compounds. (AID 1845220); further: nearly all actives have a fitted effect of over 60% in size; further: potency means the concentration at half of the fitted maximal effect;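 on activity change, negative = inhibition: series mostly up to about 54 µM; plate controls were DMSO vehicle for no effect and no enzyme for full effect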
In short: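 In this counter-screen for luciferase artifacts, test compounds met substrate (10 uM each luciferin and ATP) before 10 nM enzyme started the reaction. Light output was measured 5 min later.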

[4] = Primary fluorescence-based thiol-reactive (MSTI) qHTS assay for identification of artifact compounds. (AID 1845221); further: nearly all actives have a fitted effect of over 65% in size; further: potency means the concentration at half of the fitted maximal effect;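 on activity change, negative = thiol reactive: series mostly up to about 54 µM; thiol-reactive compounds lower the probe fluorescence signal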
In short: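 Compounds were incubated 1 h at room temperature in the dark with the MSTI probe (4 uM) in PBS pH 7.4, 2% DMSO. Signals were normalized between Acetyl-MSTI and MSTI.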

[5] = system: Nanoluciferase (engineered Oplophorus gracilirostris luciferase); test: Primary Nanoluciferase (NLuc) qHTS assay for identification of artifact compounds. (AID 1845222);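 further: NLuc secreted into diluted conditioned medium of S16 cells; series mostly up to about 54 µM; 0% = DMSO and -100% = no enzyme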
In short: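 Using secreted nanoluciferase in S16 culture medium (0.22 um filtered, 1:55 dilution), compounds were preincubated 15 min at RT. Signal was generated with Nano-Glo reagent (1:100) over 5 min.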

[6] = Primary redox qHTS assay for identification of artifact compounds. (AID 1845223);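 further: 0% = DMSO and 100% = reference compound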
In short: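 Amplex Red (25 uM) and HRP (250 mU/mL) in HBSS, with compounds for 15 min, then 250 uM DTT for 30 min, room temperature, dark. Fluorescence 525/598 nm read; normalized to DMSO and 10 uM DA3003; Hill fit.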

Sequence of Glutathione peroxidase 1 (Homo sapiens) (P07203 whole entry, looked up): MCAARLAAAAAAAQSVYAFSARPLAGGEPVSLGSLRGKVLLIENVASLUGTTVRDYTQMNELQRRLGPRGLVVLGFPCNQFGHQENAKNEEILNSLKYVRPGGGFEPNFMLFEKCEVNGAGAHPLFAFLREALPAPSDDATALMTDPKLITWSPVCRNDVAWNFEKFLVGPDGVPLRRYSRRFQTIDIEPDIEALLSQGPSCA
Sequence of Phospholipid hydroperoxide glutathione peroxidase GPX4 (Homo sapiens) (P36969 whole entry, looked up): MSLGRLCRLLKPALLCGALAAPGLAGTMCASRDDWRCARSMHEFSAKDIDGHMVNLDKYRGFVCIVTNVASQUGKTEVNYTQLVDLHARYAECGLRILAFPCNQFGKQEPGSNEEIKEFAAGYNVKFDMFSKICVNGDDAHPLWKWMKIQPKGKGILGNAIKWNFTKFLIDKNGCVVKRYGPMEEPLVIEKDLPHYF

O=S(=O)(c1ccc(Cl)cc1)N1CCN(c2ccnc3cc(Cl)ccc23)CC1
inactive: Potency [1] | Potency [2] | Potency [3] | Potency [4] | Potency [5] | Potency [6]

CCN1CCN(Cc2ccc(NC(=O)c3ccc(C)c(Oc4ccnc5[nH]ccc45)c3)cc2C(F)(F)F)CC1
inactive: Potency [1] | Potency [2] | Potency [3] | Potency [4] | Potency [5] | Potency [6]

C=C1CC[C@@H]2[C@](C)(CO)[C@H](O)CC[C@@]2(C)[C@@H]1C/C=C1/C(=O)OCC1O (stereo partly drawn)
inactive: Potency [1] | Potency [2] | Potency [3] | Potency [4] | Potency [5] | Potency [6]

CC(=O)O[C@H]1CC[C@]2(C)[C@H]3CC[C@]4(C)Oc5oc(C)cc(=O)c5C[C@H]4[C@]3(C)CC[C@H]2C1(C)C
inactive: Potency [1] | Potency [2] | Potency [3] | Potency [4] | Potency [5] | Potency [6]

CC(=O)OC1C(OC(=O)c2ccccc2)C2C(C)(C)CCC(OC(C)=O)C2(C)C23CCC(C)(C2)C(=O)CC13 (stereo not drawn)
inactive: Potency [1] | Potency [2] | Potency [3] | Potency [4] | Potency [5] | Potency [6]

CCOc1ccc(S(=O)(=O)N2CCCCCC2)c2ccccc12
inactive: Potency [1] | Potency [2] | Potency [3] | Potency [4] | Potency [5] | Potency [6]

C/C=C/C1=CC2=C(CO1)C(=O)C(C)(OC(=O)c1c(C)cc(O)cc1OC)C(O)C2 (stereo not drawn)
inactive: Potency [1] | Potency [2] | Potency [3] | Potency [4] | Potency [5] | Potency [6]

O=C(c1ccccn1)N(Cc1cccs1)C1(C(=O)NC2CCCCC2)CCCCC1
inactive: Potency [1] | Potency [2] | Potency [3] | Potency [4] | Potency [5] | Potency [6]

C1=C/COCc2cc(ccc2OCCN2CCCC2)Nc2nccc(n2)-c2cccc(c2)COC/1
inactive: Potency [1] | Potency [2] | Potency [3] | Potency [4] | Potency [5] | Potency [6]

O=C(NC1(c2ccccc2)CC1)c1c(CN2CCC(N3CCCCC3)CC2)c(-c2cccc(C(F)(F)F)c2)nc2cc(Br)ccc12
inactive: Potency [1] | Potency [2] | Potency [3] | Potency [4] | Potency [5] | Potency [6]

Cc1ccnc(NC(=O)C(C)c2cccc(C(=O)c3ccccc3)c2)c1 (stereo not drawn)
inactive: Potency [1] | Potency [2] | Potency [3] | Potency [4] | Potency [5] | Potency [6]

O=C(COc1ccc(C(=O)c2ccccc2)cc1)NC1CCN(Cc2ccccc2)CC1
inactive: Potency [1] | Potency [2] | Potency [3] | Potency [4] | Potency [5] | Potency [6]

C=C1C(=O)OC2C3=C(C)C(=O)CC3C(C)CC(O)C12 (stereo not drawn)
inactive: Potency [1] | Potency [2] | Potency [3] | Potency [5] | Potency [6]
active: Potency [4] 11.9 µM

O=C(Nc1cccc(C(F)(F)F)c1)Nc1ccc(Br)cc1-c1nn[nH]n1
inactive: Potency [1] | Potency [2] | Potency [3] | Potency [4] | Potency [5] | Potency [6]

COc1ccc(CCCN2CCC(COC(c3ccccc3)c3ccccc3)CC2)cc1
inactive: Potency [1] | Potency [2] | Potency [3] | Potency [4] | Potency [5] | Potency [6]

O=C(Nc1ccc(N2C(=O)[C@@H]3[C@H](C2=O)[C@@H]2C=C[C@H]3C2)c(Cl)c1)c1ccccn1
inactive: Potency [1] | Potency [2] | Potency [4] | Potency [5] | Potency [6]
active: Potency [3] 19 µM

COc1c(C)cc(NC(=O)c2nn(Cc3ccc(F)cc3)c3c2CN(C(=O)c2ccc[nH]2)C[C@]3(C)C(N)=O)cc1C
inactive: Potency [1] | Potency [2] | activity change, negative = inhibition [3] 2.65% [at 11.6 µM] | activity change, negative = thiol reactive [4] 108% [at 11.5 µM] | activity, negative = inhibition [5] 0.489% [at 11.6 µM] | redox activity (% of DA3003) [6] 7.9% [at 11.5 µM]

O=C(Nc1nc2cc(C(F)(F)F)cc(NC3CC3)n2n1)c1cccnc1
inactive: Potency [1] | Potency [2] | Potency [3] | Potency [4] | Potency [5] | Potency [6]

CC(=O)C=C=C1C(C)(C)CC(O)CC1(C)O[C@@H]1O[C@H](CO[C@H]2OC[C@](O)(CO)[C@H]2O)[C@@H](O)[C@H](O)[C@H]1O (stereo partly drawn)
active: Potency [4] 5.19 µM
inactive: Potency [1] | Potency [2] | Potency [3] | Potency [5] | Potency [6]

CCCn1ncc(CN2CCCC(C(=O)c3cccc(OC(C)C)c3)C2)c1C (stereo not drawn)
inactive: Potency [1] | Potency [2] | Potency [3] | Potency [4] | Potency [5] | Potency [6]

O=C(Nc1cccnn1)N1CCN(c2nccc(-c3ccc(F)c(F)c3)n2)CC1
inactive: Potency [1] | Potency [2] | Potency [3] | Potency [4] | Potency [5] | Potency [6]

C[C@@H]1C[C@H]2O[C@@]3(O[C@@H]2C(C)(C)O)C(O)[C@@]2(C)C4CCC5C(C)(C)[C@@H](O[C@H]6OC[C@H](O)[C@@H](O)[C@@H]6O)CC[C@@]56C[C@@]46CC[C@]2(C)C13 (stereo partly drawn)
inactive: Potency [1] | Potency [2] | Potency [3] | Potency [4] | Potency [5] | Potency [6]

O=C(Nc1ccccc1)N1CCN(c2nc(-c3ccccc3)ns2)CC1
inactive: Potency [1] | Potency [2] | Potency [3] | Potency [4] | Potency [5] | Potency [6]
